Assay results: PubChem BioAssay (NCI)
This is part of a sample that, as a whole, favours compounds with a hit. Of some 83,000 tested, about 20% had one in any assay.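 96-well plates, one dose, 48 hours. Percent growth reported; active if below 10.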 Unmarked numbers belong to inactive results. Calls of active or inactive are those of the source.

What was measured:
Assay in all cases: NCI-60 one-dose screen, 48 h (100 = growth as untreated, 0 = no growth, -100 = all killed)
[1] = tested on: HCT-15 colon; conditions: 10 µM unless noted
[2] = tested on: HT29 colon; conditions: 10 µM unless noted
[3] = tested on: SNB-75 CNS; conditions: 10 µM unless noted
[4] = tested on: SNB-19 CNS; conditions: 10 µM unless noted
[5] = tested on: U251 CNS; conditions: 10 µM unless noted
[6] = tested on: PC-3 prostate; conditions: 10 µM unless noted
[7] = tested on: SK-MEL-5 melanoma; conditions: 10 µM unless noted
[8] = tested on: UACC-62 melanoma; conditions: 10 µM unless noted
[9] = tested on: LOX IMVI melanoma; conditions: 10 µM unless noted
[10] = tested on: SK-MEL-28 melanoma; conditions: 10 µM unless noted
[11] = tested on: SK-MEL-2 melanoma; conditions: 10 µM unless noted
[12] = tested on: EKVX NSCLC; conditions: 10 µM unless noted
[13] = tested on: SN12C renal; conditions: 10 µM unless noted
[14] = tested on: UO-31 renal; conditions: 10 µM unless noted
[15] = tested on: TK-10 renal; conditions: 10 µM unless noted
[16] = tested on: ACHN renal; conditions: 10 µM unless noted
[17] = tested on: CAKI-1 renal; conditions: 10 µM unless noted
[18] = tested on: A498 renal; conditions: 10 µM
[19] = tested on: HL-60(TB) leukemia; conditions: 10 µM unless noted
[20] = tested on: CCRF-CEM leukemia; conditions: 10 µM unless noted

Structure (SMILES) | growth [1] | growth [2] | growth [3] | growth [4] | growth [5] | growth [6] | growth [7] | growth [8] | growth [9] | growth [10] | growth [11] | growth [12] | growth [13] | growth [14] | growth [15] | growth [16] | growth [17] | growth [18] | growth [19] | growth [20]
C1CCC([PH+](C2CCCCC2)C2CCCCC2[PH+](C2CCCCC2)C2CCCCC2)CC1.O=C(C1[CH-]CCCC1)C1CCCC[N-]1.[Au] (stereo not given) | 2.02% (active) | -43.7% (active) | -6.22% (active) | -95.2% (active) | -84.1% (active) | -6.85% (active) | -98.8% (active) | -85.8% (active) | -95.9% (active) | -69.5% (active) | -52.6% (active) | -53.2% (active) | -52.3% (active) | -87.9% (active) | -47.7% (active) | -74.6% (active) | -57.4% (active) | -51.3% (active) | -39.2% (active) | 2.64% (active)
O=C(O)C(Cl)(Cl)C(F)(F)F | 104% | 103% | 97.7% | 105% | 108% | 102% | 103% | 105% | 106% | 110% | 105% | 105% | 104% | 93.5% | 98.3% | 107% | 95% | 95.1% | 110% | 100%
Nc1ccc2c(c1)Cc1cc(Br)ccc1-2 | 101% | 119% | 76.6% | 101% | 104% | 89.6% | 104% | 88.8% | 94.2% | 116% | 112% | 64.2% | 85.3% | 49% | 123% | 106% | 98.1% | 76.4% | 47.8% | 50%
CC1(C)N=C(N)N=C(N)N1c1ccc(OCCCNC(=O)Nc2ccc(S(=O)(=O)F)cc2)c(Cl)c1 | 41.5% | 8% (active) | 57.6% | 28.6% | 24.5% | 12.7% | 29% | 23.7% | 16.2% | 54.2% | 53.3% | 53% | 23.8% | 83.6% | 33.3% | 26.4% | 92.1% | 85.3% | 31.8% | 24.2%
CC(=O)Nc1nc2c(s1)CC[C@@]1(C)C2=CC[C@H]2[C@@H]3CC[C@H](O)[C@@]3(C)CC[C@@H]21 | 29.5% | 20.8% | 54.5% | 62.1% | 48.5% | 67.8% | 53.7% | 34.9% | 53.6% | 56.4% | 47.4% | 92.5% | 74% | 80.3% | 91.1% | 63.9% | 44.1% | 67.8% | 29.3% | 38.8%
[Cl][Hg][n]1c(-c2ccco2)nc2ccccc21 | 92% | 104% | 91.7% | 93.1% | 91.5% | 98.5% | 97% | 95.8% | 15.4% | 108% | 93.5% | 111% | 94.8% | 103% | 124% | 96.6% | 107% | 114% | 95.5% | 89.9%
C=CCn1cc(C=C2C(=O)N(C)C(=O)N(C)C2=O)c2ccccc21 | 106% | 104% | 78.7% | 96.2% | 98.2% | 89.4% | 94.9% | 93.8% | 94.8% | 97.9% | 102% | 84.4% | 102% | 78.2% | 120% | 98.9% | 90.3% | -90.6% (active) | 121% | 87.9%
NC(N)=N/N=C\c1c[nH]c2ccc(Br)cc12 | 105% | 92.3% | 72.6% | 67.1% | 32.9% | 72.2% | 67.6% | 101% | 93.7% | 100% | 99.9% | 93.8% | 68.5% | 86.1% | 116% | 95.4% | 101% | 89.7% | 93.5% | 78.6%
COc1cc2c(cc1OCCCCCn1c(-c3ccco3)nc3ccccc31)N=C[C@@H]1CCCN1C2=O | 7.84% (active) | 1.38% (active) | -64.2% (active) | 23.3% | 8.03% (active) | 17.5% | -17% (active) | -86.9% (active) | -31.6% (active) | -58.6% (active) | -43.9% (active) | 22.7% | 15.8% | -23.9% (active) | -1.37% (active) | 10.2% | 12% | -39.6% (active) | -27.4% (active) | 29.8%
CC(=O)OC1CCC2(C)C(CCC3C2CC(=O)C2(C)C3CC(Sc3ccc(N(CCCl)CCCl)cc3)C2C(C)=O)C1 (stereo not given) | 50.5% | 11.9% | 111% | 82.7% | 68.1% | 85.5% | 93% | 67.9% | 55.1% | 99.8% | 93.3% | 115% | 87.3% | 77.6% | 92.6% | 72.3% | 68% | 103% | 79.3% | 63.1%
Cc1ccc(C(Cc2ccccc2)NCCO)cc1 (stereo not given) | 103% | 65.4% | 87.1% | 99.3% | 87.8% | 69.4% | 98.4% | 94.7% | 100% | 61.9% | 54.7% | 100% | 102% | 86.1% | 88% | 89.6% | 98% | 97.9% | 91.4% | 98.5%
CCN(CC)CCOC(=O)C(OC(C)C)(c1ccccc1)c1ccccc1 | 96.4% | 79.7% | 88.3% | 96.2% | 101% | 83.7% | 97.6% | 103% | 96.7% | 99.6% | 88.2% | 93.5% | 106% | 79.1% | 89% | 104% | 87.2% | 72.6% | 99.6% | 102%
O=C1C(Cl)=C(N2CCOCC2)C(=O)c2ccccc21 | 71.5% | 116% | 102% | 116% | 67% | 71.9% | 92% | 105% | 76.7% | 118% | 119% | 96.9% | 105% | 51.8% | 127% | 78.4% | 6.93% (active) | 93.8% | -36.6% (active) | -27.6% (active)
COc1ccc(S(=O)(=O)N(Cc2ccc3c(c2)C=CC(C)(C)O3)c2ccccc2)cc1OC | 74.9% | 72.9% | 83.1% | 93.7% | 89.1% | 73.7% | 3.42% (active) | 79.1% | 74.2% | 67.9% | 97.1% | 58.1% | 95.9% | 67.4% | 102% | 61.3% | 61.7% | 77.8% | 70.6% | 72%
CCCCN(CCCC)P(=O)(Oc1ccccc1)Oc1ccccc1 | 68.1% | 39.1% | 50.9% | 60.1% | 53.1% | 38.6% | 67% | 60.1% | 67.7% | 94.1% | 43.4% | 59% | 59.9% | 42.2% | 78.5% | 80.8% | 32.4% | 93.8% | 32.5% | 61.9%
